# Several values for one entry are separate records, joined by “and”; a condition that tells them apart may be missing. Identical values can stand only once. Screen size: about 34,000 compounds; about 290 (0.85%) showed an effect of 50% or more. The full list was thinned out, with strong results kept by preference.
# Tested on: Plasmodium falciparum
# Assay: Plasmodium falciparum sporozoite viability assay
# Assay type: functional, organism-based
# Parameters: scale not given: in the data most compounds retested in dose-response had high values
Compound,Percent Effect,Percent Effect (10 mM as filed; unlikely as a test dose)
CC(C)n1cnc(-c2nc(C(=O)NC3CC3)c3ccccn23)c1,6.582%,–
Cc1nc(N2CCN(C(=O)c3ccccc3)CC2)c2cnn(C)c2n1,-8.371%,–
c1cnn(CC2CN(c3ncnc4[nH]ccc34)CCO2)c1 (configuration not stated),-8.614%,–
CCN1CCN(CCCNc2ncccn2)CC1,-11.01%,–
CCN1CCCC1CNCc1cc2ccccc2[nH]c1=O (configuration not stated),24.74%,–
CCNC(=O)C(C)NC(=O)c1cnc(-c2ccc(C)cc2C)s1 (configuration not stated),5.538%,–
Cc1cc(C(=O)O)cc(S(=O)(=O)Nc2ccc3c(c2)OCCO3)c1C,–,24.31% and 12.71% and 29.08%
O=C(CCc1ccco1)Nc1cc(C(F)(F)F)c[nH]c1=O,-11.4%,–
COCc1noc(-c2ccc(N3CCC[C@H]3CO)nc2)n1,–,100.4% and 89.16% and 80.89%
c1csc(-c2nc(CN3CCOC(Cn4cccn4)C3)cs2)c1 (configuration not stated),3.015%,–
Clc1ccc2nc(N3CCC(NCCCC4CCOC4)CC3)sc2c1 (configuration not stated),–,74.93% and 78.72%
COc1ccc(CN2Cc3[nH]nc(C(=O)N(C)C)c3C2)cc1,11.47%,–
CC/N=c1\nc(NCC)nc2n1C(O)(Nc1ccc(C)cc1C)CS2 (configuration not stated),–,76.89% and 79.52%
CC(=O)N1CCOC(c2c(C(=O)NCCN(C)C)sc3ccccc23)C1 (configuration not stated),3.684%,–
CC(C)(C)n1ncc2c(=O)n(CC(=O)NCc3ccccc3)cnc21,–,92.95% and 84.04%
CN(C)c1ncc(-c2cccc(F)c2)c(C2CNCCO2)n1.Cl (configuration not stated),2.337%,–
Cc1[nH]/c(=N\C(=O)c2csc(NC3CC3)n2)sc1C,–,50.71% and 20.82% and 44.18%
c1csc(-c2noc(CN3CCc4c(ncn4C4CC4)C3)n2)c1,–,59.38% and 60.81%
Cn1cc(CN2CC[C@H](O)[C@@H]2Cc2ccncc2)cn1,14.17%,–

Compound,Percent Effect,Percent Effect (10 mM as filed; unlikely as a test dose)
COCC(=O)N1CCCC(C)(c2nncn2C)C1 (configuration not stated),4.813%,–
COc1c(CNCc2ccc3c(c2)OCCO3)c(C(C)C)nn1C,14.99%,–
CN(Cc1ccoc1)c1ccc(-c2nccn2C)nn1,–,-6.958% and -8.789%
Cc1cc(OCC(=O)N2CCCC(c3noc(C(C)C)n3)C2)no1 (configuration not stated),2.432%,–
COCC(=O)N1CCOC(c2ccc(N(C)C)cn2)C1 (configuration not stated),-1.133%,–
COC(=O)CNC(=O)Cn1ccc2cccc(OC)c21,–,53.7% and 45.8%
Cc1ccc2c(c1)C(=O)NCC1(CCN(C(=O)c3cc(C)no3)CC1)O2,21.42%,–
CNC(=O)CN1CCC(c2cc(OC)cc(OC)c2)C1 (configuration not stated),-3.657%,–
COc1cccc(CNC(=O)C(c2cccc(F)c2)N2CCOCC2)c1 (configuration not stated),-3.044%,–
COc1ccc(S(=O)(=O)N2CCN(C)c3ncccc3C2)cc1.O=C(O)C(F)(F)F,6.245%,–
CN(C)c1nc2c(c(N3CCc4ccccc4C3)n1)CCNC2,6.667%,–
Cc1ccccc1-n1c(C)cc(C(=O)N2CCn3c(C)nnc3C2)c1C,–,-10.25% and 8.528% and -8.016%
CC(C)(O)CN1CCN(C(=O)COCc2ccccc2Cl)CC1,–,71.26% and 47.5% and 53.2%
Cn1ncc2ccc(C3CCCN(C(=O)Cc4cccs4)C3)nc21 (configuration not stated),10.94%,–
c1ccc(Oc2ccc(CNCC3CNc4ccnn4C3)cn2)cc1 (configuration not stated),-2.407%,–
O=C(Nc1cccc(Cl)c1)c1nn(C2CCS(=O)(=O)C2)c2c1CCCC2 (configuration not stated),–,70.24% and 80.75% and 81.2%
c1ccc(Cc2nc(C3CC3)nn2-c2ccc3c(c2)OCCO3)nc1,–,32.69% and 40.6%
CN1CCN(Cc2cn3c(n2)CN(C2CCOCC2)CC3)CC1.O=C(O)C(F)(F)F.O=C(O)C(F)(F)F.O=C(O)C(F)(F)F,10.57%,–
NC(=O)C1CN(c2ccc(Br)cn2)CCO1 (configuration not stated),–,-39.17% and -33.44%

Compound,Percent Effect,Percent Effect (10 mM as filed; unlikely as a test dose)
CC(C)c1ncc2c(n1)CN(Cc1nc(-c3ccsc3)no1)CC2,18.76%,–
CN(C)C(=O)CS(=O)(=O)Cc1cc(Cl)c2c(c1)OCCO2,4.247%,–
CN(C)c1cccc(C(=O)NCC(O)c2cccs2)c1 (configuration not stated),–,12.86% and 4.207%
Cc1noc(C)c1CCC(=O)NCC1(O)CCN(c2ccccn2)C1 (configuration not stated),8.46%,–
Cc1cc(C)n(CC2CN(Cc3nc4ccccc4s3)CCO2)n1 (configuration not stated),–,66.96% and 52.93% and 45.91%
CCCc1cc(NC(=O)c2cc(N3CCNC3=O)c(F)cc2F)n[nH]1,-27.19%,–
CC(C)c1nc2c(n1C)CCN(Cc1nc(-c3cccs3)no1)C2,–,44.7% and 61.16% and 58.76%
c1ccc2sc(N3CCC4(CCCN4Cc4ncc[nH]4)CC3)nc2c1,–,21.32% and 38.1%
Cl.Cl.Cn1nc(C2CNCCO2)cc1CCOc1ccc(Cl)cc1 (configuration not stated),-1.356%,–
COc1ccccc1C(=O)Nc1nc2c(s1)CN(S(=O)(=O)C1CC1)CC2,–,82.29% and 80.43%
CN(C)c1ccc(NC(=O)N2CCCCCC2c2ccncc2)cn1 (configuration not stated),–,-8.99% and -20.34% and -20.82%
CC(C)c1cc(NC(=O)c2ccc(NC3CC3)nc2)[nH]n1,15.54%,–
COc1ccc(-c2cc(C3CCCNC3)ccn2)cc1.Cl (configuration not stated),3.809%,–
COCCOc1ncccc1NCc1nc2ccccc2n1C,–,12.39% and -0.3581% and 11.74%
Cc1cc(C(=O)N2CCc3nnc(N)cc3C2)c(C)n1-c1cccnc1,–,-13.69% and -18.44% and -9.069%
CC(C)N1CCN(C)CC(Cc2cc(N(C)C)ncn2)C1 (configuration not stated),2.091%,–
CN(C)S(=O)(=O)NCC1CCN(Cc2ccccc2F)CC1,–,-11.15% and -13.88%
c1ccc2sc(CN3CCCC3c3noc(C4CC4)n3)nc2c1 (configuration not stated),–,57.55% and 55.22% and 51.03%
Cc1ccnn1-c1ccc(C(=O)N2CCCC(n3ccnc3)C2)cc1 (configuration not stated),2.837%,–

# From ChEMBL document CHEMBL3988442, “University of Dundee, Small-Polar-MMV Screening Library” (2021)
